Source: PubChem (National Center for Advancing Translational Sciences (NCATS))
D3 ag – D3 dopamine receptor (human) agonism; P35462; D3R DiscoveRx beta-arrestin cells, luminescence, 90 min; max activation, %; hit rate 0.58% among 410,000; AID 652048; in the data active = max activation above about 30%; note: 0% is about no effect
Target sequence (P35462 whole entry, looked up): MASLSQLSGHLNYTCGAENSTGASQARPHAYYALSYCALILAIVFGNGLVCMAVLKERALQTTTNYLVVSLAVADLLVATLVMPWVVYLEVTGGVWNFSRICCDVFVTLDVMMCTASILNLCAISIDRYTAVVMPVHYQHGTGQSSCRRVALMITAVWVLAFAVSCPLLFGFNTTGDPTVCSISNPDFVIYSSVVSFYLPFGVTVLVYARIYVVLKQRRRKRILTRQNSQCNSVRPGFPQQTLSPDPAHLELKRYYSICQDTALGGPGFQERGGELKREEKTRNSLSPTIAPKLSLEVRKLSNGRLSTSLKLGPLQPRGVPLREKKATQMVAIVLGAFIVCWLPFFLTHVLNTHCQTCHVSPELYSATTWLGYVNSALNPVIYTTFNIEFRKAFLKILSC
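Cells at 1500/well, incubated overnight, then treated with pinned compounds (dopamine as control) for 90 min at 37 degrees C. DiscoveRx reagent added for 30 - 60 minutes at room temperature; luminescence read.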
D1 antag – antagonists of human D1 dopamine receptor. P21728. HEK293 TREx D1 cells, calcium flux, dopamine EC80; stronger effect = lower value. activity change, negative = inhibition, % at 10 µM. hit rate 3.2% among 360,000; in the data active = activity change below about -30%; note: % is set by controls: 0 for no effect and ±100 for the full control effect
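Calcium flux readout: force-coupled, inducible Hek293 Trex D1 line, cells induced overnight at 30 C with tetracycline, dye-loaded 30–90 min at RT. Antagonism scored against EC80 dopamine challenge given 180 s after compound.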
D1 PAM – enhances dopamine response at the human D1 receptor. P21728. HEK293 TREx D1 cells, calcium flux, dopamine EC20 potentiation. potentiation, % at 10 µM. hit rate 0.036% among 360,000; in the data active = potentiation above about 30%; note: 0% is about no effect
D3 antag – blocks the human D3 dopamine receptor; P35462; D3R cells, DiscoveRx beta-arrestin luminescence, antagonist mode; stronger effect = lower value; max response, negative = inhibition, %; hit rate 2.5% among 360,000; AID 652054; in the data active = max response below about -50%; note: % is set by controls: 0 for no effect and ±100 for the full control effect
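Cells expressing the human receptor were seeded at 1500 cells/well, incubated overnight at 37 degrees C in 5% CO2, then exposed to library compounds with dopamine controls for 90 minutes at 37 degrees C before luminescent detection.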
D1 agonist – activates the human D1 dopamine receptor. AID 504660. hit rate 1% among 360,000. P21728. activation, % at 2 µM. HEK293 T-REx D1 cells, calcium flux, agonist mode; in the data active = activation above about 30%; note: 0% is about no effect
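Inducible HEK293 T-REx D1 cells, force-coupled to calcium signalling, were plated at 4000 cells/well with tetracycline and held overnight at 30 C. After no-wash calcium dye loading, compound-evoked calcium rise over 180 s flagged agonists.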
Numbers without * were called inactive; ! = not active in a repeat. The list is not random: actives were taken first. Their share in the collection is about 6.1%.

O=C1CC(c2c[nH]c3ccccc23)C(=O)N1c1ccccc1 (configuration not stated) was read as D3 ag 4, D1 antag -34*, D1 PAM -6, D3 antag 10 and D1 agonist -1.
O=S(=O)(c1ccc2c(c1)OCCO2)N1CCN(S(=O)(=O)c2ccc(Br)cc2F)CC1 was read as D1 antag -1, D1 PAM 2 and D1 agonist 0.
Screening CCOc1ccccc1CNC(=O)Cn1nc(C)c2nn(-c3ccc(Cl)cc3)c(C)c2c1=O returned D3 ag 4, D1 antag 4, D1 PAM -1 and D1 agonist 1.
For Clc1ccc2[nH]c3c(c2c1)CNCC3 the results were D3 ag -34, D1 antag -48*, D1 PAM -25, D3 antag -98* and D1 agonist 8.
`COc1ccc(Cn2ccc3nc(C)c(C(=O)N4CCN(c5ccccc5OC)CC4)cc3c2=O)cc1` gave D3 ag 18, D1 antag -33*, D1 PAM -1 and D1 agonist -1.
For Cc1ccc(C(=O)N2CCCC(CCC(=O)N3CCN(c4ccccn4)CC3)C2)cc1C (configuration not stated) the results were D3 ag -7, D1 antag -39*, D1 PAM -5, D3 antag -5 and D1 agonist 7.
`c1ccc(-c2ccc(OCCCNC3CCCC3)cc2)cc1` gave D3 ag -7, D1 antag -37*, D1 PAM -1, D3 antag 0 and D1 agonist 41*.
COc1cccc(CN2C(=O)c3ccccc3Sc3ccc(C(=O)NCCc4ccc(Cl)cc4)cc32)c1 was read as D3 ag -3, D1 antag 4, D1 PAM 0 and D1 agonist 8.
`COc1ccc(C(=O)C2CCCN(Cc3cn[nH]c3-c3ccccc3)C2)cc1OC` (configuration not stated) gave D3 ag -12, D1 antag -31*, D1 PAM -6, D3 antag -14 and D1 agonist 5.
Cc1csc2nc(COC(=O)COc3ccccc3F)cc(=O)n12 was read as D3 ag -4, D1 antag -46*, D1 PAM -4 and D1 agonist 5.
`CN(C)CCCOc1ccc2c(c1)Sc1ccccc1CC2=O` gave D3 ag -47, D1 antag -60*, D1 PAM -6, D3 antag inconclusive and D1 agonist 79*.
For N=C1/C(=C/c2ccco2)C(=O)N=C2SC(CC(=O)N3CCCC3)=NN12 the results were D3 ag 0, D1 antag -4, D1 PAM -7, D3 antag -11 and D1 agonist 2.
CSCCC(NC(=O)c1ccc(Cl)cc1)C(=O)OCC(=O)Nc1ccc(C#N)cc1 (configuration not stated) was read as D3 ag 0, D1 antag -40*, D1 PAM -7, D3 antag -6 and D1 agonist 4.
Screening COc1ccc(C)cc1NC(=O)NCCC1=CCCCC1 returned D3 ag -30, D1 antag 2, D1 PAM 4, D3 antag -72* and D1 agonist 1.
For Cc1cccc2cc(COC(=O)c3cccnc3)c(=O)[nH]c12 the results were D3 ag 8, D1 antag -20, D1 PAM -3, D3 antag -1 and D1 agonist 2.
For Cc1occc1C(=O)N/N=C/c1cnn(C)c1C the results were D3 ag -1, D1 antag -40*, D1 PAM -13, D3 antag 13 and D1 agonist 1.
`CC1=CC(C)(C)N(C(=O)CN2C(=O)CCC2=O)c2ccccc21` gave D3 ag 10, D1 antag -38*, D1 PAM -1, D3 antag 1 and D1 agonist 2.
Screening NC(=O)Cn1c(=O)n(CCCCCC(=O)NCc2ccccc2Cl)c(=O)c2sccc21 returned D3 ag -1, D1 antag -5, D1 PAM 1 and D1 agonist -3.
N#Cc1ccccc1COC(=O)c1ccc2c(c1)OCCO2 was read as D3 ag -3, D1 antag -11, D1 PAM -1, D3 antag 0 and D1 agonist 4.
`COc1ccc(/C=N/n2c(N)nc3ccccc32)cc1OC` gave D3 ag 5, D1 antag -2, D1 PAM -6, D3 antag -1 and D1 agonist 2.
